The subject of assay [1] is Wnt5a (protein binding on small-molecule microarray). As to the kind of experiment: small molecules binding Wnt5a protein – biophysical, small-molecule microarray, 635/667 nm fluorescence, primary screen (AID 1142).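 Also: fluorescence read at 667 nm with signal to noise per printed feature.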 The settings on record: 635 nm fluorescence, higher = more signal.
The nature of assay [2]: ATP-based viability of Huh7 replicon cells – cell-based, CellTiter-Glo luminescence, basal, 48 h, cytotoxicity control for HCV replication inhibitor project, primary screen (AID 1143).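 Also: Huh7 hepatoma cells carrying a hepatitis C replication reporter with no stimulus; test concentration not given here.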 The settings on record: higher = more signal, called active from +8 up or from −8 down. Background: Replicon systems follow genome replication, usually without infectious particles.
The nature of assay [3]: Pseudomonas biofilm growth suppression – PAO1 strain, BacTiter-Glo luminescence, LB-PBS, primary screen (AID 1144). The settings on record: P. aeruginosa PAO1 biofilm, 12 h, higher = more signal.
The nature of assay [4]: basal CRE-LacZ reporter activity in PC12 – cell-based, unstimulated, primary screen (AID 1145). The settings on record: no forskolin, luminescence, 4.5 h, higher = more signal, called active from +8 up or from −8 down.
A short description of assay [5]: forskolin-driven CRE-LacZ activity in PC12 – cell-based, CRE-LacZ reporter, forskolin-stimulated, primary screen (AID 1146).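 Also: PC12 cells with 6xCRE LacZ reporter stimulated by forskolin 10 µM; beta-galactosidase reporter signal reflecting CREB driven transcription.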 The settings on record: luminescence, 4.5 h, higher = more signal, called active from +8 up or from −8 down.
The target of assay [6] is Streptavidin (Streptomyces avidinii) (UniProt P22629). As to the kind of experiment: compounds binding control protein streptavidin – biophysical, small-molecule microarray, 635/667 nm fluorescence, artefact control for SMM compound annotation, primary screen (AID 1147).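 Also: signal reflects streptavidin binding to arrayed compounds as a control protein.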 The settings on record: higher = more signal.
Sequence of Streptavidin (Streptomyces avidinii) (P22629 whole entry, looked up): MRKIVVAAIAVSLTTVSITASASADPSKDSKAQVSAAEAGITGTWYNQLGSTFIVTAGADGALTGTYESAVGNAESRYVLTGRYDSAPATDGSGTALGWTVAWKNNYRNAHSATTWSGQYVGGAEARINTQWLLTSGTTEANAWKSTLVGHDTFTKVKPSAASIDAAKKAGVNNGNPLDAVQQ
Assay [7] in a line: probe aInhba binding on compound microarray – biochemical, small-molecule microarray, 635/667 nm fluorescence, primary screen (AID 1148).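 Also: score merges 667nm spot fluorescence with signal-to-noise for antibody binding to printed compounds.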 The conditions noted are these: higher = more signal.
In assay [8] the target is Torsin-1A (Homo sapiens) (UniProt O14656). As to the kind of experiment: TOR1A wild-type binding on microarray – cell lysate, small-molecule microarray, lysate, 635/667 nm, primary screen (AID 1149). The settings on record: COS7 hTOR1A-WT lysate, 635 nm fluorescence, higher = more signal.
Sequence of Torsin-1A (Homo sapiens) (O14656 whole entry, looked up): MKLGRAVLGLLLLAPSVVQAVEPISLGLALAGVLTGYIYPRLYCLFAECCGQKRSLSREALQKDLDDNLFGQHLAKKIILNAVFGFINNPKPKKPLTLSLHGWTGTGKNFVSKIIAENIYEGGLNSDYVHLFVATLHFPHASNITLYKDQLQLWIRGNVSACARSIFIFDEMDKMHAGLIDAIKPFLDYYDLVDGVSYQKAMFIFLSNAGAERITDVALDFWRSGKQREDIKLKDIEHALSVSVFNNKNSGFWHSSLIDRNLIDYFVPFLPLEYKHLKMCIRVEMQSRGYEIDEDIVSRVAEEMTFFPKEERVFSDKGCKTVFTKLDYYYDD
Assay [9] shares this target. As to the kind of experiment: torsin A mutant lysate binding on microarrays – cell lysate, small-molecule microarray, COS7 lysate, 635/667 nm fluorescence, primary screen (AID 1150).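 Also: score pools 667 nm emission and signal to noise measuring lysate protein binding.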 The settings on record: COS7 hTOR1A mutant lysate, 635 nm fluorescence, higher = more signal.
Assay [10] deals with Sonic hedgehog protein (Shh). As to the kind of experiment: Sonic hedgehog microarray binding compounds – biochemical, small-molecule microarray, 635/667 nm fluorescence, primary screen (AID 1151).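 Also: Shh protein binding to compounds spotted on small-molecule microarray slides; score combines spot fluorescence intensity with signal-to-noise across triplicate slides.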 The conditions noted are these: 635 nm fluorescence, higher = more signal.
Assay [11] can be described thus: optical density shifts of acrAB sulA E. coli – strain DRC41, OD650, 48 h, E. coli filamentation inducer project, primary screen (AID 1152).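 Also: E. coli MC1000 strain DRC41 lacking acrAB efflux pump and sulA.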 The settings on record: higher = more signal, called active from +8 up or from −8 down.
Assay [12] is described as follows: probe aLefty1 binding on compound microarray – biochemical, small-molecule microarray, 635/667 nm fluorescence, primary screen (AID 1153).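 Also: score merges spot fluorescence with signal-to-noise ratio from the scanned slide images.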 The settings on record: higher = more signal.
A short description of assay [13]: plasmodial surface anion channel blockers, osmotic lysis – cell-based, P. falciparum Indochina, OD700, 1 h, primary screen (AID 1154). The settings on record: P. falciparum Indochina infected RBC osmotic lysis, higher = more signal, called active from +8 up or from −8 down.
Assay [14] is described as follows: plasmodial surface anion channel blockers, osmotic lysis – cell-based, P. falciparum Indochina, OD700, 2 h, primary screen (AID 1155).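 Also: lysis reports solute entry through the parasite surface anion channel PSAC.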 The settings on record: P. falciparum Indochina infected erythrocytes, higher = more signal, called active from +8 up or from −8 down.
Assay [15] in a line: changes in parasitized red cell lysis, either direction – P. falciparum Indochina, OD700, 3 h, PSAC antagonist project, primary screen (AID 1156). The conditions noted are these: P. falciparum-infected erythrocytes, osmotic lysis, higher = more signal, called active from +8 up or from −8 down.
Assay [16] is described as follows: plasmodial surface anion channel blockers, osmotic lysis – cell-based, P. falciparum Indochina, OD700, 18 h, primary screen (AID 1157). The settings on record: P. falciparum Indochina infected erythrocytes, osmotic lysis OD700, 18 h; higher = more signal, called active from +8 up or from −8 down.
Assay [17] is described as follows: S6 kinase pathway phospho-S6 level changes – cell-based, A549, cytoblot, luminescence, serum-stimulated, primary screen (AID 1158).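 Also: serum-stimulated A549 lung adenocarcinoma cells; signal is phosphorylated S6 detected by cytoblot immunostaining with HRP secondary.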 The conditions noted are these: 5 h, higher = more signal.
In assay [18] the target is NADPH oxidase 2 (Homo sapiens) (UniProt P04839). As to the kind of experiment: compounds shifting NOX2 Amplex Red fluorescence – cell-based, HEK293-NOX2, PMA-stimulated, NOX inhibitor project, primary screen (AID 1159). Also: test concentration not given here. The settings on record: 45 min, higher = more signal, called active from +8 up or from −8 down.
Sequence of NADPH oxidase 2 (Homo sapiens) (P04839 whole entry, looked up): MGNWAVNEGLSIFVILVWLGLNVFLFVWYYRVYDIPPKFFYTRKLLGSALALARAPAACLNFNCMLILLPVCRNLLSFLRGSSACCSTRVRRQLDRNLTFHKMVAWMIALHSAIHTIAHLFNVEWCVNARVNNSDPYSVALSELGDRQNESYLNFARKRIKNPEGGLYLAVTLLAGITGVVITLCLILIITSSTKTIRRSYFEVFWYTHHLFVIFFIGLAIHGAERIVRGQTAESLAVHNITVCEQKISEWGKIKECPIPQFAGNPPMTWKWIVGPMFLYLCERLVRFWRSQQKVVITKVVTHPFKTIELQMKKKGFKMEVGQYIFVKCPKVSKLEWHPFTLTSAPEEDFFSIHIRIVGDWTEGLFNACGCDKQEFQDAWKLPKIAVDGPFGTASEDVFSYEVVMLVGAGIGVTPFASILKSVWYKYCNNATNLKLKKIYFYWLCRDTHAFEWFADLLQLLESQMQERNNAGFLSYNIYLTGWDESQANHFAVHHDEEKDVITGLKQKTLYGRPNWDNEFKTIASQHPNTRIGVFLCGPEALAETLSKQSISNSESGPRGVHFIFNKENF
Assay [19] concerns the target NADPH oxidase 4 (Homo sapiens) (UniProt Q9NPH5). As to the kind of experiment: compounds shifting NOX4 Amplex Red fluorescence – cell-based, HEK293-NOX4, tetracycline-induced, NOX inhibitor project, primary screen (AID 1160). The conditions noted are these: HEK293-NOX4, Amplex Red H2O2 fluorescence, 45 min; higher = more signal, called active from +8 up or from −8 down.

Assay [20] concerns the target NADPH oxidase 5 (Homo sapiens) (UniProt Q96PH1). As to the kind of experiment: compounds shifting NOX5 Amplex Red fluorescence – cell-based, HEK293-NOX5, NOX inhibitor project, primary screen (AID 1161). The conditions noted are these: HEK293-NOX5, ionomycin, 45 min, higher = more signal.

Calls of active or inactive are those of the source. Unless noted, no rule for the calls is given here.

Sequence of NADPH oxidase 4 (Homo sapiens) (Q9NPH5 whole entry, looked up): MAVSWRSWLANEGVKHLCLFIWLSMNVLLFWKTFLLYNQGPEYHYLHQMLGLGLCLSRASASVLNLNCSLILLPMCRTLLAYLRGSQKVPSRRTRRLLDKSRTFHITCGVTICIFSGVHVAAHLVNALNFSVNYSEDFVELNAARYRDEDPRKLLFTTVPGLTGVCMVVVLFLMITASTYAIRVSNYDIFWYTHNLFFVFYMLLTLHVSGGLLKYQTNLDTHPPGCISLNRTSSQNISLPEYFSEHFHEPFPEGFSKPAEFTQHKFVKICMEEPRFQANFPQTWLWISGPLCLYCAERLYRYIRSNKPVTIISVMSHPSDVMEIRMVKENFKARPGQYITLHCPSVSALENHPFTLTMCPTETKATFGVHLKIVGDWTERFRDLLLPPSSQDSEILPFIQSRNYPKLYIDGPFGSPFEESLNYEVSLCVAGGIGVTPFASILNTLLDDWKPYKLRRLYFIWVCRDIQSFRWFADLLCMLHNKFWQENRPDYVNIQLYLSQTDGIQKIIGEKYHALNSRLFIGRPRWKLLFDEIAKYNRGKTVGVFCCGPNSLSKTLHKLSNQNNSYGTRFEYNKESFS
Sequence of NADPH oxidase 5 (Homo sapiens) (Q96PH1 whole entry, looked up): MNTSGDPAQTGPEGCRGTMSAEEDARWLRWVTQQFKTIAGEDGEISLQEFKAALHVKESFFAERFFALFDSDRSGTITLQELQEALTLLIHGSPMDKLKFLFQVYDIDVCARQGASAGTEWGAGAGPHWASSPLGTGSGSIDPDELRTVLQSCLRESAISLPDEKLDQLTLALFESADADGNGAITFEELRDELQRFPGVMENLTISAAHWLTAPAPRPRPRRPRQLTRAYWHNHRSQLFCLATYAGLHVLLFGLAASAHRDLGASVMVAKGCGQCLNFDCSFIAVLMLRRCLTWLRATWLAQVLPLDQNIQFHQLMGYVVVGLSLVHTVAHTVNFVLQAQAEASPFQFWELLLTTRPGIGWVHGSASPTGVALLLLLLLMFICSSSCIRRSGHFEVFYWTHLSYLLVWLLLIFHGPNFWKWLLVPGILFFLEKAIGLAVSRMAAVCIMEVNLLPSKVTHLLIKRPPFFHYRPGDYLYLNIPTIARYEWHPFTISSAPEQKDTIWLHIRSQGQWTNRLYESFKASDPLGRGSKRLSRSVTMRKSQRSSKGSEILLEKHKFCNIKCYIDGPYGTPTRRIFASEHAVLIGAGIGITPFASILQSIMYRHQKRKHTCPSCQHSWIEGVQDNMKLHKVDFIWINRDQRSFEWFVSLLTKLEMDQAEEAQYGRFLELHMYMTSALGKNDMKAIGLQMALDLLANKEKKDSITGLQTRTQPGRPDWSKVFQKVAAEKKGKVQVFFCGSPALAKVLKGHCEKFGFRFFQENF

Turning to `COC(=O)C(CC#Cc1ccc2c(c1)[C@]1(C(=O)N2)[C@H](C(=O)N2CCc3cc(OC)c(OC)cc3C2)[C@H]2C(=O)O[C@H](c3ccccc3)[C@H](c3ccccc3)N2[C@@H]1c1ccc(O)cc1)C(=O)OC`, the composite z-score in assay [1] worked out at 0.746; in assay [6] it was 0.112; in assay [7], 0.263; in the assay with Torsin-1A (Homo sapiens) [8] it was 0.644; with Torsin-1A (Homo sapiens) [9], 0.694; in assay [10], 1.87. Further, in assay [12], the composite z-score is -0.321. Further, the z-score in assay [2] was -3.3 (inactive); in [3], -1.21 (inactive); in assay [4], 0.0384 (inactive); in [5], -1.12 (inactive); in [11] it was 1.58 (inactive); in assay [13], 6.21 (inactive). Besides, the z-score was 1.93 (inactive) in [14]; 1.93 (inactive) in assay [15]; 0.958 (inactive) in [16]; 0.125 in assay [17]; -0.0647 (inactive) in [18]; -1.83 (inactive) in assay [19]. Moreover, the z-score in assay [20] came out at 0.121.

For the compound `C=CCC(OC(C)=O)[C@@H]1[C@@H](N(Cc2ccc(-c3ccccc3)cc2)C(=O)Cc2ccc(OC)cc2)c2cc(OCCCO)ccc2N1C(=O)c1ccc(-c2ccccc2)cc1` (stereo not given in full), the composite z-score in assay [1] was 0.0546; in assay [6], -0.0206; in assay [7], -0.0018; in the assay with Torsin-1A (Homo sapiens) [8], 0.0765; with Torsin-1A (Homo sapiens) [9] it was 0.0644; in [10] it was 1.16. The composite z-score in assay [12] is 0.587. The z-score in [2] is -1.56 (inactive); in assay [3] it was 0.148 (inactive); in assay [4], 1.34 (inactive); in assay [5] it was -0.522 (inactive); in assay [11] it was 0.769 (inactive); in [13], 1.09 (inactive). Further, the z-score in assay [14] is 0.969 (inactive); in [15] it was 0.0304 (inactive); in assay [16], 0.406 (inactive); in [17], 1; in assay [18], 0.713 (inactive); in assay [19] it was 0.878 (inactive). Also, in [20], the z-score is 2.49.

For the compound `[N-]=[N+]=NCc1ccccc1[C@H]1OC(c2ccc(OCCCO)cc2)=N[C@@]1(Cc1ccccc1N=[N+]=[N-])C(=O)NCCN1CCOCC1`, the composite z-score was 0.853 in assay [1]; 1.37 in assay [6]; 0.0657 in assay [7]; -0.161 in the assay with Torsin-1A (Homo sapiens) [8]; 1.04 with Torsin-1A (Homo sapiens) [9]; 0.271 in assay [10]. Moreover, the composite z-score in [12] was determined as 0.194. For the same compound, the z-score in assay [2] is -2.28 (inactive); in assay [3] it was 0.28 (inactive); in [4] it was 0.162 (inactive); in assay [5], -0.542 (inactive); in assay [11], 0.0417 (inactive); in assay [13] it was 24.7 (active). For the same compound, the z-score in [14] was 16.2 (active); in assay [15], 1.7 (inactive); in [16], 1.85 (inactive); in [17], -0.0338; in assay [18], -0.753 (inactive); in assay [19], -0.358 (inactive). In addition, the z-score in assay [20] was 1.41.

As to `[N-]=[N+]=Nc1ccccc1C[C@]1(C(=O)NCCN2CCOCC2)N=C(c2ccc(OCCCO)cc2)O[C@H]1c1ccccc1N=[N+]=[N-]`, the composite z-score amounted to 0.682 in assay [1]; 0.678 in assay [6]; 0.726 in [7]; 0.818 with Torsin-1A (Homo sapiens) [8]; 0.954 with Torsin-1A (Homo sapiens) [9]; 0.926 in [10]. The compound also came in with a composite z-score in [12] of 0.628. Further, the z-score was -3.68 (inactive) in [2]; -0.933 (inactive) in assay [3]; 0.573 (inactive) in [4]; -1.29 (inactive) in assay [5]; 1.11 (inactive) in [11]; 27.7 (active) in [13]. Also, the z-score in assay [14] was 23.2 (active); in assay [15], 1.35 (inactive); in assay [16], 4.41 (inactive); in [17], 1.75; in assay [18], -2.69 (inactive); in assay [19], 0.686 (inactive). In addition, in [20], the z-score was -1.15.

Source of the values: PubChem BioAssay.
